Assay outcomes from PubChem BioAssay.
Hits are enriched below; roughly 1.5% of the tested compounds scored in any of these assays.
CRFR2-BP antag: antagonists of CRF-BP/CRF-R2 complex, primary screen, cell-based, HEK293, calcium dye fluorescence, uHTS. CRF-induced calcium fluorescence. inhibition, % at 11.8 µM. actives 0.59% (n = 350,000);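 active = inhibition of the ligand-induced calcium signal above about 50% at the single tested concentration, limit read from the data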
NTR1 agonist: agonists of human NTR1, primary screen, imaging, U2OS cells, beta-arrestin-GFP, high content; Neurotensin receptor type 1 (Homo sapiens), P30989; NTR1-U2OS beta-arrestin-GFP spot imaging, agonist mode; activation, % at 20 µM; actives 0.17% (n = 330,000);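 active = activation at or above 40% of the spot to cytoplasm intensity ratio, with at least 20 cells analyzed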
Target sequence (P30989 whole entry, looked up): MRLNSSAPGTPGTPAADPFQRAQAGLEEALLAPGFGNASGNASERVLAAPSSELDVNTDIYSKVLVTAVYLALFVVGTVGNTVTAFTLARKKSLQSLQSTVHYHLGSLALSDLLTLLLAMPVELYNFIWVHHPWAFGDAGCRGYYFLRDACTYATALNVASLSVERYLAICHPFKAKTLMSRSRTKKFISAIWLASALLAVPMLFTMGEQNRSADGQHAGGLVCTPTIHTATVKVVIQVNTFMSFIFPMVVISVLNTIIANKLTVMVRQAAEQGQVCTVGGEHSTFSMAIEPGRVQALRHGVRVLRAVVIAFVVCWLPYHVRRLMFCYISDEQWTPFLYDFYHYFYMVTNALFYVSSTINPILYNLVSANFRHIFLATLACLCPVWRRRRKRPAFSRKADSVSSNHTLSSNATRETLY
V-ATPase pHluor: regulators of yeast V-ATPase proton pumping, primary screen, pHLuorin cytosolic pH fluorescence; S. cerevisiae; response, % at 10 µM; actives 0.37% (n = 350,000); in the data active = response mostly above about 7.3%, no sharp cut-off; inactive = mostly below about 5.4%; also: actives read high
CRFBP-R2 agonist: agonists of CRF-BP/CRF-R2 complex, primary screen, cell-based, HEK293, calcium dye fluorescence, uHTS | AID 588473, 2011 | CRF-binding protein / CRF receptor 2 complex (human) | activation, % at 13.2 µM | actives 0.46% (n = 350,000) | calcium dye fluorescence (FLIPR); percent of saturating CRF peptide response;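 active = activation of at least 50%, plus an integration ratio under a set limit after plate pattern correction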
Large screens that a line does not name were inactive.

Cc1nnc(C)n1/N=C/c1cccs1	CRFR2-BP antag 55.1
CCOC(=O)C1CCN(c2cc3c(cc2NC(=O)c2cc(OC)ccc2Br)n(C)c(=O)n3C)CC1	CRFR2-BP antag 72
Brc1ccccc1-c1nnc(CSc2nnnn2-c2ccccc2)o1	CRFR2-BP antag 111
CCC(c1nnnn1C1CCCC1)N1CCN(Cc2ccccc2)CC1 (stereo unspecified)	CRFR2-BP antag 103
O=C(CC(O)c1ccccc1)Nc1ccccn1 (stereo unspecified)	none (no result: NTR1 agonist)
CC(C)(C)OC(=O)N1CCN(c2ccc(CNC(=O)c3ccc(Cl)cc3)cc2)CC1	CRFR2-BP antag 50.1
Cc1cc(C)c(C)c(S(=O)(=O)N[C@@H](C)C(=O)OCC(N)=O)c1C	none
O=C1c2ccccc2-c2c1cccc2C(=O)N1CCCCCC1	V-ATPase pHluor 14.9
CCOC(=O)Nc1ccc(OC(=O)Oc2ccc(NC(=O)OCC)cc2)cc1	none (no result: NTR1 agonist)
CCCC(=O)Nc1ccc(S(=O)(=O)N2CCC(c3nc4ccccc4[nH]3)CC2)cc1	V-ATPase pHluor 19.9
CS(=O)(=O)c1ccc(C(=O)OCc2nnc(-c3ccc(Cl)cc3)o2)cc1[N+](=O)[O-]	NTR1 agonist 41
Cc1nc2c(C)cccc2cc1C(=O)N/N=C/c1ccc(O)cc1	CRFR2-BP antag 71.1
Cc1ccccc1-n1c(CSC(=N)N)nc2ccccc2c1=O	CRFR2-BP antag 52
CCc1ccc(C(C)NC(=S)NC2CCCCC2)cc1 (stereo unspecified)	CRFR2-BP antag 71
NC(=O)c1ccc[n+](CC(=O)c2cccc([N+](=O)[O-])c2)c1	none
O=C(O)c1cc(-c2ccc(/C=C3/SC(=S)N(Cc4ccccc4)C3=O)o2)ccc1Cl	CRFBP-R2 agonist 209 (no result: NTR1 agonist)
Cc1ccc(/C=C2\SC(=S)N(Cc3ccccc3)C2=O)o1	none
O=C(Nc1cc(-c2ccccc2)sc1C(=O)O)c1cccc(F)c1	CRFR2-BP antag 73
CC(C)[C@H](NC(=O)N1c2ccccc2NC(=O)[C@@H]1C(C)C)C(=O)N1CCC[C@H]1C(=O)O	none
CCc1ccc(C2C(C#N)=C(N)SC(N)=C2C#N)cc1	CRFBP-R2 agonist 50
COc1ccc(OCc2cc(/C=N\NC(=O)c3ccccc3)ccc2OC)cc1	none
CC(=O)Nc1ccc(Cl)c(C(N)=O)c1	none
CC(C)CN1CCN(Cc2cccc3nccnc23)CC1CCO (stereo unspecified)	CRFR2-BP antag 74
Cn1c(SCC(=O)N2CCCc3ccccc32)nc2cccnc21	CRFR2-BP antag 55.7
CC(C)CNC(=O)c1ccccc1N(Cc1ccccc1)S(C)(=O)=O	none
COc1ccc(CN=Cc2[nH]c3ccc(Br)c(Cl)c3c2O)cc1	none
Cc1cc(Cl)c2oc(C(=O)N3CCCCC3CCN3CCCC3=O)c(C)c2c1 (stereo unspecified)	none
CC1(c2ccc(OC(F)F)cc2)NC(=O)N(CC(=O)Nc2cccnc2Cl)C1=O (stereo unspecified)	CRFBP-R2 agonist 96
CCN(C(=O)CCc1nnc2ccc(N3CCC4(CC3)OCCO4)nn12)c1ccccc1	CRFR2-BP antag 52
CC/C(=N\OC(=O)c1ccc(OC(C)C)cc1)c1ccc(C)cc1	none
O=c1cc(-c2ccccc2)[nH]n1-c1ccc([N+](=O)[O-])cc1	CRFR2-BP antag 51
COc1cc(CNC[C@H]2O[C@@H](n3ccc(N)nc3=O)[C@H](O)[C@@H]2O)ccc1OCc1cccc(Cl)c1	none (no result: NTR1 agonist)
O=C(CCc1ccccc1)NNC(=S)NC(=O)c1ccc(Cl)cc1	CRFBP-R2 agonist 99.1 (no result: V-ATPase pHluor)
COc1cc(C2C(C(C)=O)=C(O)C(=O)N2Cc2ccccc2)ccc1O (stereo unspecified)	none
N#Cc1ccc(S(=O)(=O)N2CCN(C(=O)[C@@H]3CCCN3C(=O)c3cccs3)CC2)cc1	CRFR2-BP antag 79
CCCCNC(=O)Cn1c(=O)oc2cc(S(=O)(=O)N3CC(C)CC(C)C3)ccc21 (stereo unspecified)	none
CCOC(=O)C1=C(CSc2nc(-c3ccccc3)ccc2C#N)OC(N)=C(C#N)C1c1ccc(OC)cc1 (stereo unspecified)	CRFBP-R2 agonist 50
CCOc1ccc(OCCSc2nc(N)cc(=O)[nH]2)cc1	CRFR2-BP antag 58.6
CC1C/C(=C/c2cccn2C)C(=O)/C(=C/c2cccn2C)C1 (stereo unspecified)	CRFBP-R2 agonist 128
CC[C@@]1(O)C(=O)OCc2c1cc1n(c2=O)Cc2cc3c(CN(C)C)c(O)ccc3nc2-1	CRFBP-R2 agonist 231.3
